CSC inhib: blocks cancer stem cells. cancer stem cell-like cells viability, luminescence. inhibition, % at 7.5 µM. actives 1.1% (n = 300,000). AID 2717; in the data active = inhibition above about 75%; tested in HMLE shEcad cells
PAX8 inh HTS: inhibitors of PAX8 transcriptional activity in RMG-I cells | RMG-I TPO-luciferase reporter, SteadyGlo, 24 h | inhibition, % at 12.6 µM | actives 1.2% (n = 360,000) | AID 652154;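 active = mean replicate inhibition at least 60% with every replicate also reaching 60%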;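 note: luciferase light reporting Pax8 driven TPO promoter activity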
Gli-Sufu block: Gli-Sufu pathway antagonism; Sufu-KO-LIGHT fibroblasts, Gli luciferase reporter luminescence; inhibition, % at 5 µM; actives 0.74% (n = 340,000); AID 588413;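 active = inhibition above about 55%, limit read from the data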
Beta cell apopt: blocks beta cell apoptosis | INS-1E cytokine-induced death, ATP luminescence, 48 h; percent of positive-control rescue, neutral wells zero | protection from apoptosis, % (no concentration beside the values) | actives 0.8% (n = 300,000) | AID 435005;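 active = Every replicate reaches about 75%, or at least half do and their mean reaches it too, limit read from the data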;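 note: higher means more ATP so stronger rescue from cytokine killing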
Mdm2-MdmX inh: human Mdm2/MdmX binding inhibition | AID 485346 | inhibition, % at 8 µM | actives 3% (n = 330,000) | O15151+Q00987 | SaOS-2 split-luciferase Mdm2/MdmX complementation, luminescence;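 active = inhibition of at least 50% at 8 µM in the primary screen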
Target sequence (O15151 whole entry, looked up): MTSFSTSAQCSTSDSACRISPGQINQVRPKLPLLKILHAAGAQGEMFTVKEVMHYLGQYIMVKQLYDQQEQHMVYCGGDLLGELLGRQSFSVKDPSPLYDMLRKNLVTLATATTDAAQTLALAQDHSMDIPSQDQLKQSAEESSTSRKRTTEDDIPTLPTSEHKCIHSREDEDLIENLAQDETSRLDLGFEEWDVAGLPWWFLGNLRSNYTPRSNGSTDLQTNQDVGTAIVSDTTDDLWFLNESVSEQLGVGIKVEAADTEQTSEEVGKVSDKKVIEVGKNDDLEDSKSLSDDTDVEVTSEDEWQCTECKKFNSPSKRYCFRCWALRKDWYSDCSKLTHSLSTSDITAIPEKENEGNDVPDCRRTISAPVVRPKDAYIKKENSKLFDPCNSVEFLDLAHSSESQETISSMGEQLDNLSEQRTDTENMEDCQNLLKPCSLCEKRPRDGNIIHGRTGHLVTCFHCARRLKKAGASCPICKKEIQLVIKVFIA
Target sequence (Q00987 whole entry, looked up): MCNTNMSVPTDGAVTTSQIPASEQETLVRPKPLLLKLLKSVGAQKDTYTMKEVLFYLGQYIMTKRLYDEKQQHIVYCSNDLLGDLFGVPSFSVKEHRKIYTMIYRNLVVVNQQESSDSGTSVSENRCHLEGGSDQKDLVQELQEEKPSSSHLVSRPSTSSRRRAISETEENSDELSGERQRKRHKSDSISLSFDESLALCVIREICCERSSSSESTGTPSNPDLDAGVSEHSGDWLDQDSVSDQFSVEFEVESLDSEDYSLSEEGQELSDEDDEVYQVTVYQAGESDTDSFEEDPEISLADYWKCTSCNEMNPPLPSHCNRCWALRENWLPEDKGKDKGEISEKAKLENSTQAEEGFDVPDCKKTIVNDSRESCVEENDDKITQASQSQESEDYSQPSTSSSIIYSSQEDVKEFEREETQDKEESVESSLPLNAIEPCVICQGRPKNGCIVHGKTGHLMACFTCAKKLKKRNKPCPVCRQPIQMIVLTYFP
Shn3 3UTR inh: Schnurri-3 reporter inhibition in Clone20 osteoblasts | Clone20 osteoblast Shn3 3'UTR firefly luciferase, 24 h | inhibition, % at 12.5 µM | actives 0.52% (n = 360,000);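 active = mean inhibition of at least 75% with every replicate also reaching 75%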
A number is an active result; – = inactive; · = not tested or not shown. An excerpt weighted towards active compounds, which were near 4% of everything screened.

SMILES	CSC inhib	PAX8 inh HTS	Gli-Sufu block	Beta cell apopt	Mdm2-MdmX inh	Shn3 3UTR inh
N=c1n(CCN2CCCCC2)c2ccccc2n1CC(=O)c1ccc(Cl)c(Cl)c1	102.7	–	–	–	–	–
C[C@H](O)C#Cc1ccc2c(c1)O[C@H](CN(C)Cc1ccc(-c3ccccc3)cc1)[C@H](C)CN([C@@H](C)CO)S2(=O)=O	·	81	·	·	·	·
CC=Cc1ccc2n(c1=O)C[C@H]1[C@H](CO)[C@@H](C(=O)NCC(F)(F)F)N(CC3CC3)[C@@H]21 (mixture of isomers)	·	–	·	·	·	·
O=C(CN1CCOCC1)N/N=C/c1c(O)ccc2ccccc12	–	–	–	84	–	–
C[C@@H]1CCCCO[C@@H](CN(C)S(C)(=O)=O)[C@H](C)CN([C@@H](C)CO)C(=O)c2cc(NC(=O)C3CCCCC3)ccc2O1	·	–	·	·	·	·
Cc1ccc(N=c2ssnc2Cl)cc1	–	–	–	–	–	87.7
CC(C)NC(=O)Nc1ccc2c(c1)C(=O)N([C@H](C)CO)C[C@@H](C)[C@H](CN(C)Cc1ccc(-c3ccccc3)cc1)O2	·	–	·	·	·	·
Cc1cccc(N=C2NN=C(c3c(C)[nH]c4ccccc34)CS2)c1	–	74	–	–	–	–
CC(CNC(=S)Nc1cc(F)cc(F)c1)CSc1ccc(Cl)cc1 (stereo not drawn)	87	–	–	–	–	–
C[C@@H]1CN([C@H](C)CO)C(=O)c2cc(NC(=O)c3ccccc3)ccc2O[C@@H](C)CCCCO[C@@H]1CN(C)Cc1ccc(C(F)(F)F)cc1	·	91	·	·	·	·
COC(=O)c1sccc1NC(=O)c1c(-c2ccccc2)noc1C	–	–	–	–	–	–
O=C(C[C@H]1C[C@@H]2c3cc(NC(=O)Nc4ccccc4F)ccc3O[C@@H]2[C@H](CO)O1)NCC(F)(F)F	·	–	·	·	·	·
C[C@@H]1CCCCO[C@H](CN(C)C(=O)Nc2ccc(C(F)(F)F)cc2)[C@@H](C)CN([C@@H](C)CO)C(=O)c2cc(NC(=O)c3ccccc3)ccc2O1	·	–	·	·	·	·
O=C(C[C@@H]1CC[C@@H](NS(=O)(=O)c2ccc(F)cc2)[C@H](CO)O1)NC1CCC1	·	–	·	·	·	·
Cc1ccc(S(=O)(=O)Nc2ccc3c(c2)C(=O)N([C@H](C)CO)C[C@H](C)[C@H](CN(C)S(=O)(=O)c2ccc(C)cc2)OCCCC[C@H](C)O3)cc1	·	63.1	·	·	·	·
CCCC#Cc1ccc([C@H]2[C@@H](CO)N(C(=O)C3CCCCC3)[C@H]2C#N)cc1	·	84.1	·	·	·	·
O=C(CCl)Nc1cc(SCC(O)CO)cc([N+](=O)[O-])c1 (stereo not drawn)	·	108.3	63.4	·	·	–
C=CCn1c(=NC(=O)c2cc(-c3cccs3)nc3ccccc23)sc2cc(S(N)(=O)=O)ccc21	–	–	–	92.4	–	–
C[C@H](CO)N1C[C@H](C)[C@H](CN(C)S(=O)(=O)c2cccs2)Oc2c(NC(=O)Nc3ccc(F)cc3)cccc2C1=O	·	68	·	·	·	·
CNCc1ccccc1Sc1ccc(O)c(O)c1	85.3	75.9	–	–	·	–
C[C@H](CO)N1C[C@H](C)[C@H](CN(C)Cc2ccc(C(F)(F)F)cc2)OCCCC[C@H](C)Oc2ccc(NC(=O)Nc3ccc4c(c3)OCO4)cc2C1=O	·	96.4	·	·	·	·
CCCNC(=O)Nc1ccc2c(c1)C(=O)N(C)C[C@@H](OC)[C@@H](C)CN(C(=O)C1CCOCC1)[C@H](C)CO2	·	–	·	·	·	·
CC(C)NC[C@H]1[C@H](c2ccc(C3=CCCCC3)cc2)[C@@H](CO)N1C(=O)NC(C)C	·	–	·	·	·	·
COc1ccccc1S(=O)(=O)N1CC[C@@H]2[C@H]1c1cc(-c3cccc(C#N)c3)ccc1N[C@@H]2CO	·	–	·	·	·	·
O=C(Nc1ccccc1)N1C[C@H]2[C@@H](c3ccccc31)[C@H](CO)N2C(=O)c1cccnc1	·	–	·	·	·	·
C[C@@H](NC(=O)C[C@H]1CC[C@H]2[C@@H](COC[C@H](O)CN2C(=O)Nc2cc(Cl)cc(Cl)c2)O1)c1ccccc1	·	–	·	·	·	·
